Records with an inconclusive call do not appear. The source made the active and inactive calls. No rule for the calls is given here.
Experiment: growth inhibition of wild-type RFP versus H38-humanized GFP E. coli, dose response, H38 mutant GFP vs wild-type RFP, cherry-pick (AID 977627)
Settings: activity: measured here: wild-type RFP strain growth, at 50 µM, stronger effect = lower value

O=C(COC(=O)c1cccc(O)c1)Nc1ccc(Cl)cc1C(=O)c1ccccc1
activity: -8.13% | outcome: inactive

— PubChem BioAssay AID977627 (Broad Institute, 2014)
